# Pf growth 96h – inhibits malaria parasite growth, 96 h. P. falciparum luciferase reporter growth, 96 h. Potency, µM (series often up to 28.7 µM), inactives show at the highest dose activity change, negative = inhibition, usual class: inhibitors. 320,000 compounds, 6.9% hits. AID 504834
#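 Erythrocytes infected with luciferase-expressing P. falciparum were dispensed at 2% hematocrit and 0.05% parasitemia (final), then incubated with compounds 96 hours at 37 C in 5% CO2. Luminescence after detection reagent addition reported growth.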
# VACV Venus inh – vaccinia inhibition (Venus reporter). Potency, µM (highest dose often 36.5 µM), without a hit: at the top dose activity change, negative = inhibition, usual class: inhibitors. 330,000 compounds, 0.46% hits. AID 720580. Vaccinia virus Venus reporter expression, fluorescence; calls by dose curve; tested in A549 cells; also: nearly all actives have a fitted effect of over 30% in size
# AMA1-RON2 inh – disrupts binding of P. falciparum AMA1 to RON2. AlphaScreen AMA1-biotinylated RON2 peptide binding. Potency, µM (doses to about 58.2 µM), inactives show top-dose activity change, negative = inhibition, most hits filed as inhibitors. 360,000 compounds, 0.2% hits;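 also: 0% = vehicle wells and -100% = peptide control; nearly all actives have a fitted effect of over 45% in size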
#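 AMA1 (3D7) with his tag at 25 nM final met compounds first, then biotinylated RON2 peptide at 25 nM; detection used donor plus acceptor beads, 10 µg/mL apiece, read by AlphaScreen after 30 min at room temperature.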
# Pf growth 48h – inhibits P. falciparum growth in the first generation, 48 h; 310,000 compounds, 5.9% hits; Potency, µM (doses to about 28.7 µM), for the others: at the highest dose activity change, negative = inhibition, actives largely listed as inhibitors; P. falciparum luciferase growth in erythrocytes, 48 h
#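 A one-generation exposure of luciferase-tagged malaria parasites in RPMI 1640/Albumax erythrocyte culture, 37 C and 5% CO2. Inhibition is inferred from decreased luminescence after adding detection reagent.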
# Vaccinia mCherry – vaccinia inhibition (mCherry reporter); Vaccinia virus mCherry reporter infection, fluorescence; Potency, µM (series often up to 36.5 µM), for inactives: at the top dose activity change, negative = inhibition, usual class: inhibitors; 310,000 compounds, 0.63% hits; AID 720579; calls by dose curve; tested in A549 cells; also: nearly all actives have a fitted effect of over 35% in size
# * = called active by the depositor; i = inactive; ? = inconclusive; · = no result given; ! = not confirmed by another sample; [ ] = dose if it differs, or a comment. This is a sample that favours compounds with a hit; in the whole collection about 8.7% have one here. Unless noted, calls follow the shape of the dose curve; as a rule, active = well fitted curve in the direction sought with a large enough effect; inconclusive = small, poorly fitted or top-dose-only effect, or another doubt; inactive = no such curve, though single readings can be large; an effect the other way counts as inactive or inconclusive. Unless noted, % is scaled to controls: 0 for no effect and ±100 for the full control effect; potency is read from the fitted curve at half-maximal effect.
SMILES,Pf growth 96h,VACV Venus inh,AMA1-RON2 inh,Pf growth 48h,Vaccinia mCherry
CC(=O)NCC(=O)N(c1c(C)n(C)n(-c2ccccc2)c1=O)C1(C(=O)NC2CCCC2)CCCCC1,?,-20%,0%,-4%,-14%
CCc1cccc2c(-c3ccccc3)nc(SCC(=O)Nc3ccccc3OC)nc12,·,-4%,·,·,-14%
COC(=O)C1=C(C)N=c2s/c(=C/c3cccs3)c(=O)n2C1c1ccc(F)cc1 (stereo unspecified),?,·,-13%,?,·
COC(=O)c1ccccc1NC(=O)c1cc(CN2CCOCC2)on1,·,2%,·,·,-3%
CCc1nnc2c3ccccc3nc(Nc3ccc(C(C)=O)cc3)n12,·,-12%,·,·,-20%
Cc1ccc(NC(=O)CSc2nnc(C)n3c2cc2sccc23)c(C)c1,·,-9%,·,·,-14%
Cc1ccc2c(c1)nnn2C1CCN(S(=O)(=O)c2ccc(C(=O)N(C)C)cc2)CC1,-25%,·,-6%,?,·
CC(C)Cc1nc2cc(NS(=O)(=O)N(C)C)cc(C(=O)N3CCN(c4ccccc4)CC3)c2n1C,·,?,·,·,i
COC1=C(c2ccccc2)C(=O)c2ccccc2C1=O,1.2µM*,-8%,-29%,1.5µM*,-24%
Cc1cc(C)cc(NC(=O)CCCc2nc(-c3ccco3)no2)c1,·,-1%,·,·,-1%
Cn1c2ccccc2c2n[nH]c(=O)nc21,?,8%,-2%,8%,-12%
Cc1ccc(-c2nc(=S)c3c(n2Cc2ccco2)CCCC3)cc1,76%,0%,-5%,?,·
Cc1ccc(C2=NN(C(=S)Nc3ccccc3)C(c3ccco3)C2)cc1 (stereo unspecified),9.3µM*,0%,24%,45%,-12%
Cc1cc(C)c2c(CC(=O)NCc3ccco3)coc2c1,1µM*,·,-10%,8%,·
COc1ccccc1NC(=O)c1ccc(Br)o1,-7%,-6%,7%,18%,-23%
COc1ccc(Cl)cc1NC(=O)c1cn(C2CCCC2)c(=O)c2c1c1ccccc1n2C,·,-22%,·,·,-20%
CCCCN(CC)CCCNC(=O)c1cn(C)c2ccc(S(=O)(=O)N(C)C3CCCCC3)cc2c1=O,15µM*,-12%,-1%,?,-13%
COc1cc(C2C(C#N)=C(N)Oc3c2ccc2ccccc32)ccc1OCC(=O)Nc1ccccc1C (stereo unspecified),?,·,2%,10µM*,·
Cc1ncc(CO)c(/C=N/NC(=S)Nc2ccc(F)cc2)c1O,13µM*,-26%,25%[11.6 µM],-102%,?
COc1ccccc1C(=O)NCC(=O)n1nc(C)cc1C,13µM*,-7%,-2%,7%,-16%
O=C(CCCCn1c(=O)c2ccccc2n(Cc2ccc(Cl)cc2)c1=O)NCc1ccccc1Cl,·,-20%,·,·,-30%
CCOC(=O)[C@H]1[C@H]2COc3ccc(C)cc3[C@@H]2N2C(=O)CN(Cc3ccccc3)C(=O)[C@@]12C,?,-8%,-5%,?,i
COc1ccc(Cl)cc1Nc1ncnc2c1nc1n2CCCC1,·,-23%,·,·,-9%
Cc1cc2oc(C(=O)N(Cc3ccccc3F)C3CCS(=O)(=O)C3)c(C)c2cc1Cl (stereo unspecified),·,-10%,·,·,-12%
Cc1cc(C)nc(N(C#N)Cc2ccc(Cl)cc2)n1,13µM*,-1%,9%,14%,-1%
SMILES,Pf growth 96h,VACV Venus inh,AMA1-RON2 inh,Pf growth 48h,Vaccinia mCherry
Cc1ccc(-c2c(C(=O)N/N=C/c3ccoc3)nnn2-c2nonc2N)cc1,3.3µM*,-19%,41%,9.3µM*,-12%
COCc1ccc(C(=O)N2CCOc3ccc(CN4CCN(c5ccc(F)cc5)CC4)cc3C2)o1,·,-31%,·,·,-5%
O=C(Nc1nc(-c2ccccc2)c(-c2ccccc2)o1)c1ccc(F)cc1,9.3µM*,?,99%,?,?
COc1cccc(CNC(=O)C2CCN(c3nc4ccc(Cl)cc4[nH]3)CC2)c1,·,-10%,·,·,-18%
O=C(Nc1ccc(OC(F)(F)F)cc1)c1cccc(-n2cnnn2)c1,10µM*,-23%,-17%,?,?
CCOC(=O)c1ccc(Oc2nc(SC)nc(N(C)C)n2)cc1,95%,-6%,6%,?,·
COc1ccc(N(CC(=O)N/N=C/c2ccc3c(c2)OCO3)S(=O)(=O)c2ccc(NC(C)=O)cc2)cc1,?,·,0%,13µM*,·
Cn1c(/C=C/c2ccc(Cl)cc2Cl)c([N+](=O)[O-])c(=O)n(C)c1=O,42%,·,2%,4.7µM*,·
CC(C)CC(COCc1cccc(Cl)c1)N1CCN(C(=O)c2ccc(C(F)(F)F)cc2)CCC1=O (stereo unspecified),7.4µM*,-30%,9%,13µM*,i
CCOC(=O)c1[nH]c(C)c(C(=O)NC2CCCCC2)c1C,9.3µM*,0%,-5%,·,4%
CCN(C(=O)c1cc2c(Cl)nc3ccc(C)cc3c2s1)c1cc(OC)ccc1OC,·,-10%,·,·,-17%
O=[N+]([O-])c1ccc(/C=N/NC(=S)Nc2ccccc2)o1,-14%,0%,25%,5%,-12%
Cc1cccc(NC(=O)CSc2nc3ccccc3nc2N2CCCCC2)c1C,·,-2%,·,·,-7%
Cc1c(N(C(=O)CNC(=O)c2ccccc2)C2(C(=O)NC3CCCCC3)CCCCC2)c(=O)n(-c2ccccc2)n1C,?,2%,10%,5.9µM*,-2%
CCOc1ccc(CCNC(=O)c2ccc3c(c2)c(C)c(C)n3C)cc1,·,-13%,·,·,-11%
CCOC(=O)c1nnn(-c2nonc2N)c1CSc1ccccc1,3.3µM*,·,-1%,·,·
CC1=NN(C(C#N)c2ccc(F)cc2)C(c2ccccc2)C1 (stereo unspecified),15µM*,-1%,1%,-27%,-7%
CCSc1nnc(NC(=O)NC(CC)(C(F)(F)F)C(F)(F)F)s1,?,28µM*,0%,12µM*,·
O=C1CSC(=S)N1c1ccccc1,·,21%,2%,·,2%
COc1ccc(-c2nc(N)ncc2-c2ccc(OC)c(OC)c2)c(O)c1,-3%,?,-12%,-7%,?
CCc1ccc(NC(=O)NCCN2CCN(c3ccc(OC)cc3)CC2)cc1,13µM*,·,-15%,-1%[0.00184 µM],·
CC1CN(c2ccc([N+](=O)[O-])c(NCCOc3ccccc3)c2)CCN1 (stereo unspecified),10%,11µM*,-28%,?,?
Oc1ccc(/C(Cc2ccccn2)=N\Nc2ccccc2)c(O)c1,7%,-21%,38%,9%,-27%
CCOC(=O)CC(=O)CSc1ccc2nnc(-c3ccccc3)n2n1,?,·,8%,3.7µM*,·
COc1ccc2nc(Nc3nc(CSc4nc5ccccc5[nH]4)cc(=O)[nH]3)nc(C)c2c1,10µM*,?,-6%,?,?
